According to the supplement of paper PMC10849652:
About 7,900 targets were measured; listed, in parts, are those with a hit and a random draw of the rest. About 0.6% of all pairs of compound and target were hits.

How the values were obtained:
Test in all cases: log2 fold change, soluble protein after heating vs DMSO (PISA); higher = thermal stabilisation; K562 cells, 10 uM, 30 min; active = over 0.2 and 3.5 SD of the protein, either way, in both replicates (recomputed)
[1] = compound: C1=CC=C(C=C1)[C@H](COC2=CC3=C(C=C2)NC(=O)N3)NC(=O)C4=CC=CN(C4=O)CC5=CC(=C(C=C5)F)F
In short: (§1)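 Soluble protein was defined as the supernatant after 21,000xg for 90 min. It came from K562 cells at 2×10^6 cells/mL given 10 μM compound for 30 min, heated in aliquots for 3 min across 48°C-58°C, pooled, and extracted in PBS with 0.5% NP-40 at 4°C, and was quantified by TMTpro 16plex LC-MS/MS with equalised channel sums. Thermal stability against control samples, from duplicates, is reported as log2 fold change.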

[2] = compound: CC1=C(SC2=C1C(=N[C@H](C3=NN=C(N32)C)CC(=O)N)C4=CC=C(C=C4)Cl)C
In short: as §1

[3] = compound: CC1=C2C(=CC=C1)N=C(N(C2=O)C3=CC=CC=C3C)CN4C=NC5=C(N=CN=C54)N
In short: as §1

[4] = compound: Cc1sc2c(c1C)C(c1ccc(Cl)cc1)=N[C@@H](CC(=O)OC(C)(C)C)c1nnc(C)n1-2
In short: as §1

[5] = compound: c1ccc([C@@H]2C[C@H]2NC2CCNCC2)cc1
In short: as §1

Measured: log2 fold change

RNF41 (UniProt Q9H4P4)
inactive: [1] 0.039

SCCPDH (UniProt Q8NBX0)
Chain of UniProt Q8NBX0 (Q8NBX0 whole entry, looked up): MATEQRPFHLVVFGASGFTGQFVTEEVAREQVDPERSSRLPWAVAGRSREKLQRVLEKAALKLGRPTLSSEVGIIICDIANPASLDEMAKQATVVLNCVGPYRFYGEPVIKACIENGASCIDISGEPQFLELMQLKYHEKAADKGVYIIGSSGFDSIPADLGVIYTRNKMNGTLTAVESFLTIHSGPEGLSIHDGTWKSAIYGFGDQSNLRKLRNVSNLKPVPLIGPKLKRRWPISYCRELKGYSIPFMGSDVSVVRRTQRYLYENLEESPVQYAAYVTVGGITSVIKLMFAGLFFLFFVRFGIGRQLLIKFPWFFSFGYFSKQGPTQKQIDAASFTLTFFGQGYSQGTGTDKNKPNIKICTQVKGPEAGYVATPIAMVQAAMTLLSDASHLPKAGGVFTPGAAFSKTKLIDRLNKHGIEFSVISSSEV
inactive: [1] -0.047 | [2] 0.087 | [3] 0.002 | [4] -0.003 | [5] -0.059

RETREG3 (UniProt Q86VR2)
inactive: [1] 0.076 | [2] 0.085 | [3] 0.007 | [4] -0.046 | [5] -0.037

RAB5C isoform 2 (UniProt P51148)
inactive: [1] -0.007 | [2] -0.009 | [3] -0.022 | [4] 0.011 | [5] 0.018

SDHC (UniProt Q99643)
Chain of UniProt Q99643 (Q99643 whole entry, looked up): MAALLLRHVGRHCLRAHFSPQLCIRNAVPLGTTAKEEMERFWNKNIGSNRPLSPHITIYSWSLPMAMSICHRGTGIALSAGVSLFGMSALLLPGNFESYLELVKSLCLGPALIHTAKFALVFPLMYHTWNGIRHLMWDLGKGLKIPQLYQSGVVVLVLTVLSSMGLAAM
inactive: [1] -0.052 | [2] 0.004 | [3] -0.056 | [4] -0.018 | [5] 0.163

SHCBP1 (UniProt Q8NEM2)
inactive: [1] 0.018 | [2] -0.176 | [3] 0.138 | [4] -0.089 | [5] -0.056

RSPRY1 (UniProt Q96DX4)
inactive: [1] -0.009 | [2] 0.024 | [3] 0.012 | [4] -0.026 | [5] 0.029

RBM22 (UniProt Q9NW64)
inactive: [1] 0.033 | [2] -0.022 | [3] -0.013 | [4] 0.027 | [5] 0.049

RARS2 (UniProt Q5T160)
inactive: [1] 0.021 | [2] 0.046 | [3] 0.044 | [4] -0.026 | [5] -0.007

RPS12 (UniProt P25398)
inactive: [1] 0.032 | [2] -0.092 | [3] -0.066 | [4] 0.011 | [5] -0.019

RALY (UniProt Q9UKM9)
inactive: [1] 0.102 | [2] -0.379 | [3] -0.243 | [4] 0.031 | [5] 0.003

RPA1 (UniProt P27694)
inactive: [1] -0.032 | [2] 0.025 | [3] 0.087 | [4] -0.047 | [5] 0.011

SEPTIN5 (UniProt G3XAH0)
inactive: [1] 0.002 | [2] -0.014 | [3] 0.061 | [4] -0.043 | [5] -0.031

RBIS (UniProt Q8N0T1)
inactive: [1] 0.035 | [2] -0.034 | [3] -0.02 | [4] 0.101 | [5] 0

RNF167 (UniProt Q9H6Y7)
inactive: [1] -0.025 | [2] -0.011 | [3] 0.002 | [4] -0.017 | [5] 0.001

RPL31 (UniProt P62899)
inactive: [1] 0.106 | [2] -0.241 | [3] -0.22 | [4] 0.202 | [5] 0

SERINC3 (UniProt Q13530)
Chain of UniProt Q13530 (Q13530 whole entry, looked up): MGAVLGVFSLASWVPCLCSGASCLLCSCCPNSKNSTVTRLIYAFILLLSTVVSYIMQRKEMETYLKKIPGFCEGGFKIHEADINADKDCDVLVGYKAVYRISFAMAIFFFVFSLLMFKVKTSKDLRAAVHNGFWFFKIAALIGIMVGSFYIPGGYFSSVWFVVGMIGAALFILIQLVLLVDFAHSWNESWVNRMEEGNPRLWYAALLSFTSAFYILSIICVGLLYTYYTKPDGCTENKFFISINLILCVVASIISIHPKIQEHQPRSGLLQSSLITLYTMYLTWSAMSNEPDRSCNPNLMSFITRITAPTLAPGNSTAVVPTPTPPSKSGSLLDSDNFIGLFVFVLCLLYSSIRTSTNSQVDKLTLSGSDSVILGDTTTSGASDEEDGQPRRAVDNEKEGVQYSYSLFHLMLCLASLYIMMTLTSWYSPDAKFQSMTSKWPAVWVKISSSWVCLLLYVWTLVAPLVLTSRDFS
inactive: [1] -0.062 | [2] 0.045 | [3] 0.071 | [4] -0.062 | [5] 0.133

RRAS2 isoform 4 (UniProt P62070)
Chain of UniProt P62070 (P62070 whole entry, looked up): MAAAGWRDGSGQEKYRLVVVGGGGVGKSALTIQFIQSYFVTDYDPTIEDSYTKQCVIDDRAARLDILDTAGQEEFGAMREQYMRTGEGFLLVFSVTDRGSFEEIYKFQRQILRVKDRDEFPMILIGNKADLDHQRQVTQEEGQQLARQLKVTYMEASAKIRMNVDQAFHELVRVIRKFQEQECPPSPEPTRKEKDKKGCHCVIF
inactive: [1] 0.045 | [2] -0.017 | [3] -0.062 | [4] -0.03 | [5] 0.011

RAB3IL1 (UniProt E9PK89)
inactive: [1] 0.05 | [2] 0.259 | [3] -0.107 | [4] 0.15 | [5] -0.136

RECQL (UniProt P46063)
Chain of UniProt P46063 (P46063 whole entry, looked up): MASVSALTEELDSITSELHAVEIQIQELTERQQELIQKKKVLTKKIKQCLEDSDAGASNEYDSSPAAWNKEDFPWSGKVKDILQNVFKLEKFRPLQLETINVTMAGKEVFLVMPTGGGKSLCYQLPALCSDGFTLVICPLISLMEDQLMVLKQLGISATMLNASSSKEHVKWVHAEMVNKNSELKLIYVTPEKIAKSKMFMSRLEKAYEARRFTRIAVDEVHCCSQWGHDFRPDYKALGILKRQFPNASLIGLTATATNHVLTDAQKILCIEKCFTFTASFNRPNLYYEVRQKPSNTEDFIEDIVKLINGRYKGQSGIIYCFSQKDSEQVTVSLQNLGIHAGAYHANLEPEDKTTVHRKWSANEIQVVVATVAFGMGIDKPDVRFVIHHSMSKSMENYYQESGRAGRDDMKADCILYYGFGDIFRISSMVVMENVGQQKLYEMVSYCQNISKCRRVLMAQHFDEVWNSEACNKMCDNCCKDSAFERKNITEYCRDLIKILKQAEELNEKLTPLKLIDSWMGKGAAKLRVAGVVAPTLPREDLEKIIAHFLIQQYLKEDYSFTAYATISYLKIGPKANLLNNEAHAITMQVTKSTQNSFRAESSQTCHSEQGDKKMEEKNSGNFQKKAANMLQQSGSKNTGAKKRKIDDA
inactive: [1] -0.012 | [2] 0.087 | [3] 0.015 | [4] -0.029 | [5] -0.02

RPP25L (UniProt Q8N5L8)
inactive: [1] 0.032 | [2] -0.018 | [3] 0.026 | [4] 0.143 | [5] 0.033

RIPK1 (UniProt Q13546)
Chain of UniProt Q13546 (Q13546 whole entry, looked up): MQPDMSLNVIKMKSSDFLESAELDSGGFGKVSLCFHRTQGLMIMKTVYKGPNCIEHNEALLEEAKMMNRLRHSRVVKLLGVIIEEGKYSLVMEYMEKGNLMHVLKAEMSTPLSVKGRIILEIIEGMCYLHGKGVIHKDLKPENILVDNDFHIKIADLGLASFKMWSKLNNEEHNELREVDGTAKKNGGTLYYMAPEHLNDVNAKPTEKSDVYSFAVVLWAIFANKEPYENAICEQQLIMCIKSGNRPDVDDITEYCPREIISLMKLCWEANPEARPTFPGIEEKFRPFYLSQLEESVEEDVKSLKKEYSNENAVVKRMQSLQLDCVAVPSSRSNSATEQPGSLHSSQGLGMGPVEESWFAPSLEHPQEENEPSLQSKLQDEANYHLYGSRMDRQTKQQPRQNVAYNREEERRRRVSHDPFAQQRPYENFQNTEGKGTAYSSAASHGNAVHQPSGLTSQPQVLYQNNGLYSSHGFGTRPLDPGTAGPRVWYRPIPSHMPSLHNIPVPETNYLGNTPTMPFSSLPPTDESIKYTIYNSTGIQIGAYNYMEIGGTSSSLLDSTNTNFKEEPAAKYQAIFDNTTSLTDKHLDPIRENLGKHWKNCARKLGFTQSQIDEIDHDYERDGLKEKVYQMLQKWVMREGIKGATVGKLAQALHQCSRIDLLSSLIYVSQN
inactive: [1] -0.058 | [2] -0.134 | [3] 0.033 | [4] -0.048 | [5] -0.049

RDH10 (UniProt Q8IZV5)
inactive: [1] 0.113 | [2] 0.08 | [3] 0.098 | [4] -0.058 | [5] -0.031

RB1CC1 (UniProt Q8TDY2)
Chain of UniProt Q8TDY2 (Q8TDY2 whole entry, looked up): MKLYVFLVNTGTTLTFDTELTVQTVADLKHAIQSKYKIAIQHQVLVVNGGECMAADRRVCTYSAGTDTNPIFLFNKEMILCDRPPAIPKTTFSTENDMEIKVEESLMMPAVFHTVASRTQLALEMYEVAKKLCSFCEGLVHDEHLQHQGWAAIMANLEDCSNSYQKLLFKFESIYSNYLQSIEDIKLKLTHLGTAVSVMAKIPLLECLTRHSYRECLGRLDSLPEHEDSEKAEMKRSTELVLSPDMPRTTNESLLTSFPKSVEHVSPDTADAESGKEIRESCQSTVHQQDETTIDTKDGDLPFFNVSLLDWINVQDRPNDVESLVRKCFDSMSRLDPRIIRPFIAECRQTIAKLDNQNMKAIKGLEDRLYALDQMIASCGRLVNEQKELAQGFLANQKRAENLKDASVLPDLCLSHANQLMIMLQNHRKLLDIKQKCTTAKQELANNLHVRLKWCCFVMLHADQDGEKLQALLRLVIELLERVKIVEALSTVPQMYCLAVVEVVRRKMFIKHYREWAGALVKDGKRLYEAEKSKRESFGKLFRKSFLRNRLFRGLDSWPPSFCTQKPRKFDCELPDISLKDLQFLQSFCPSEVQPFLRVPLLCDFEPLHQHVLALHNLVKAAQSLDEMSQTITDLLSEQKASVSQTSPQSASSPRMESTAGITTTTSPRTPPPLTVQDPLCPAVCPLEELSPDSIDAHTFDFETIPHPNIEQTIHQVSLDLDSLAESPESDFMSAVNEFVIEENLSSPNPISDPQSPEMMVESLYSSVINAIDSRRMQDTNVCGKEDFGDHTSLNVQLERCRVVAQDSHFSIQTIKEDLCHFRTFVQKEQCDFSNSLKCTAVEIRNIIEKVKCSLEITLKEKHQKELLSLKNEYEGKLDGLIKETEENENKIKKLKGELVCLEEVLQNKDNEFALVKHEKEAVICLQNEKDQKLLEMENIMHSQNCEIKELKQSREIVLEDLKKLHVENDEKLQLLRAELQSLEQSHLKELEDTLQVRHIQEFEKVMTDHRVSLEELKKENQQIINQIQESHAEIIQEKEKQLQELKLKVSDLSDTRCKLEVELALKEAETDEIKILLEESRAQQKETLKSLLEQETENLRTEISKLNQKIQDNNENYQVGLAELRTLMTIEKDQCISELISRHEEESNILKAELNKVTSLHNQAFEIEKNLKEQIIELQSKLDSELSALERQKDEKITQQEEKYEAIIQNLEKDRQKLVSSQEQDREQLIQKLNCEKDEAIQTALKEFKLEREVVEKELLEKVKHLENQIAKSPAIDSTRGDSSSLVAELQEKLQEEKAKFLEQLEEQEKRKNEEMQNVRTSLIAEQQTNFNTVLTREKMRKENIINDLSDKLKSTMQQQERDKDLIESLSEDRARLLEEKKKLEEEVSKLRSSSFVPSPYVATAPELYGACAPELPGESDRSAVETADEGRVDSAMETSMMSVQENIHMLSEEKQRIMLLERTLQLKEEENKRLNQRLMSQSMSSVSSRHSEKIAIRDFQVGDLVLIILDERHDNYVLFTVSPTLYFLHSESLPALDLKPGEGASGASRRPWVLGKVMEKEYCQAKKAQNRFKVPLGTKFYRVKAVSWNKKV
inactive: [1] 0.198 | [2] 0.096 | [3] 0.032 | [4] 0.029 | [5] -0.063

RABGAP1L isoform 3 (UniProt Q5R372)
inactive: [1] 0.007 | [2] 0.024 | [3] 0.033 | [4] -0.015 | [5] -0.005
